This passage reports inhibition results from PubChem BioAssay AID504329 (Southern Research Specialized Biocontainment Screening …, 2011).

Broadly, the inhibition is the relative decrease from the control value, in per cent.

The whole screen tested about 340,000 compounds, of which about 1,000 (0.29%) were called active. Rule as the data show it: inconclusive = inhibition above about 27% without an active follow-up result; inactive = below that. A selection follows. Results with a measured potency or affinity are listed apart.

This assay is described as follows: H1N1 influenza NS1A inhibitors, functional cell based assay (AID 504329). To be noted: percent inhibition, at 12.5 µM, stronger effect = higher value.
For `C=CCn1c(SCC(=O)NCc2ccc3c(c2)OCO3)nnc1C1COc2ccccc2O1` (stereo not drawn), the inhibition was -2.53% (inactive).

For the compound `CCC(C)[C@H](NC(=O)N1CCn2c1nc1ccccc12)C(=O)NCCc1ccccc1` (stereo partly drawn), the inhibition was 4.3% (inactive).

Take `COc1cccc(-c2ccc(NC(=O)C3CCCN(CCCn4nc(C)cc4C)C3)cc2)c1` (stereo not drawn): the inhibition is 3.69% (inactive).

As for `N#Cc1c(C(F)(F)F)cc(-c2ccccc2)n(N)c1=O`, the inhibition is -8.39% (inactive).

Regarding `O=C(Nc1ccon1)c1ccc(Cl)c(S(=O)(=O)N2CCCCC2)c1`, the inhibition is -6.8% (inactive).

For the compound `CCc1n[nH]c(=S)n1/N=C/c1ccccn1`, the inhibition was -4.28% (inactive).

In the case of `S=c1[nH]nc(C2CCCCC2)n1/N=C/c1ccccn1`, the inhibition was -8.07% (inactive).

For the compound `Cc1ccc(CNC(=O)CSc2ccc(-c3ccccn3)nn2)cc1`, the inhibition is 14.6% (inactive).

Turning to `COc1cccc(CNC(=O)CSc2ccc(-c3cccs3)nn2)c1`, the inhibition is 5.92% (inactive).

Consider `COc1cccc(CNC(=O)CSc2ccc(-c3ccco3)nn2)c1`, for which the inhibition was -0.85% (inactive).

Consider `O=C(CSc1ccc(-c2ccccn2)nn1)NCc1ccccc1`, for which the inhibition was 1.11% (inactive).

On to `O=C(O)C1CCCCC1C(=O)Nc1ccc(S(=O)(=O)N2CCCCC2)cc1` (stereo not drawn), for which the inhibition is 4.7% (inactive).

Take `CCCC(C)C1(CC)C(=O)NC(=O)N=C1N` (stereo not drawn): the inhibition was -9.22% (inactive).

Turning to `O=C(NCc1cccnc1)c1ccccc1NS(=O)(=O)c1ccccc1`, the inhibition was -3.37% (inactive).

Turning to `CCOC(=O)C1CCCN(c2c(N3CCN(c4ccccn4)CC3)c(=O)c2=O)C1` (stereo not drawn), the inhibition was 6.61% (inactive).

In the case of `CCCCCOc1ccc(C(=O)NCCC(=O)NCCCC(=O)OCC)cc1`, the inhibition is -5.18% (inactive).

`CC1(C)CC(=O)C2=C(C1)Nc1ccccc1NC2c1ccc(F)c(F)c1` (stereo not drawn): the inhibition is -6.87% (inactive).

As to `Cc1[nH][nH]c(=O)c1C(c1c(C)[nH][nH]c1=O)c1cn(Cc2ccc(Cl)c(Cl)c2)c2ccccc12`, the inhibition is 17.4% (inactive).

Regarding `O=C(O)Cc1cn(Cc2ccc(F)cc2)c2ccccc12`, the inhibition is 5.18% (inactive).

Consider `CCN(CC)c1ccc(CNc2nc3ccccc3n2CCN2CCOCC2)cc1`, for which the inhibition was 5.53% (inactive).

Regarding `COc1ccc(CNc2nc3ccccc3n2CCN2CCCCC2)cc1`, the inhibition was 8.37% (inactive).

`CC(C)C[C@@H](CNCC(=O)[C@H](CC(C)C)NC(=O)c1[nH]cnc1C(=O)N[C@H](CN)CC(C)C)NC(=O)c1nc[nH]c1C(=O)N[C@@H](Cc1ccccc1)C(=O)O`: the inhibition is -21.2% (inactive).

`COC(=O)c1scc(C)c1NC(=O)c1ccccc1F`: the inhibition is -2.27% (inactive).

On to `COc1cccc(OC)c1C(=O)Nc1nnc(-c2ccc(F)cc2)s1`, for which the inhibition is -7.27% (inactive).

On to `CCN(CC)c1ccc(/C=N/N(c2ccccc2)c2ccccc2)c(O)c1`, for which the inhibition is -0.39% (inactive).

In the case of `CCN(CC)c1ccc2nc3ccccc3[n+](CC)c2c1`, the inhibition is 25.1% (inactive).

Regarding `N#Cc1nc(COc2cccc(Cl)c2)oc1N1CCN(c2ccccc2)CC1`, the inhibition was -10.8% (inactive).

As to `CC(=O)Nc1c(O)c2ccccc2[nH]c1=O`, the inhibition is -0.37% (inactive).

With `O=C1C(c2c(O)[nH]c3ccccc23)=Nc2ccccc21`, the inhibition was 4.56% (inactive).

For `COc1ccc(CCNC(=O)c2ccc(CS(=O)(=O)Cc3cccc(C)c3)o2)cc1OC`, the inhibition is 1.57% (inactive).

On to `O=C(CN1C(=O)c2ccccc2C1=O)Nc1cccc(Cl)c1`, for which the inhibition was -5.21% (inactive).

In the case of `Nc1ccc2cn[nH]c2c1`, the inhibition was 0.77% (inactive).

On to `Nc1ccc2nc(-c3cccc(-c4nc5ccc(N)cc5[nH]4)n3)[nH]c2c1`, for which the inhibition was 16.6% (inactive).

Turning to `O=C(OCCn1c(=S)sc2ccccc21)c1ccccc1`, the inhibition was -0.85% (inactive).

Take `O=C(c1ccccc1)c1ccc(C(=O)N2CCOCC2)cc1`: the inhibition is 2.77% (inactive).

For `CC(=O)Nc1ccc(NC(=O)CSc2nnc(-c3cccnc3)o2)cc1`, the inhibition was -1.5% (inactive).

Consider `O=C(CSc1nnc(-c2cccnc2)o1)Nc1ccccn1`, for which the inhibition is 19% (inactive).

Take `CCOC(=O)C1CCCN(c2c(NCCc3ccc(S(N)(=O)=O)cc3)c(=O)c2=O)C1` (stereo not drawn): the inhibition is -1.2% (inactive).

On to `Cc1ccc2c(CN(C)Cc3ccc(OC(F)F)cc3)cc(=O)oc2c1C`, for which the inhibition was -13.7% (inactive).

`CN(Cc1nccs1)C(=O)C1CCC(=O)N(Cc2ccccc2F)C1` (stereo not drawn): the inhibition was -7.1% (inactive).

On to `COc1cccc(/C=C2\SC(=S)N(CCCC(=O)N3CCCCC3)C2=O)c1`, for which the inhibition was 13.4% (inactive).

In the case of `COc1cccc(/C=C2\SC(=S)N(CCC(=O)N3CCCCC3)C2=O)c1`, the inhibition is -7.67% (inactive).

For `S=c1[nH]c(-c2ccccc2)cs1`, the inhibition was -8.02% (inactive).

Consider `S=c1[nH]cnc2scc(-c3ccccc3)c12`, for which the inhibition is 2.25% (inactive).

With `CCn1cc(C(=O)NCc2ccc(OC)cc2)c(=O)c2ccc(C)nc21`, the inhibition was -3.98% (inactive).

Regarding `O=C(NCCc1ccccc1)C(=O)NCC1CCCN1S(=O)(=O)c1ccccc1` (stereo not drawn), the inhibition was -2.99% (inactive).

Take `CCN(CC)c1ccc(/C=C2\CCC(/C=C(/C#N)C(=O)Nc3ccccc3F)=C2N2CCOCC2)cc1`: the inhibition was -9.82% (inactive).

With `N#C/C(=C\C1=C(N2CCOCC2)C(=C\c2ccc(Cl)cc2)/CC1)C(=O)Nc1ccccc1F`, the inhibition was 8.68% (inactive).

Regarding `N#C/C(=C/C1=C(N2CCOCC2)C(=C/c2ccc(Cl)cc2)/CC1)C(=O)Nc1ccccc1F`, the inhibition is -12.3% (inactive).

For `CCN(CC)c1ccc(/C=C2\CCC(/C=C(\C#N)C(=O)Nc3ccccc3F)=C2N2CCOCC2)cc1`, the inhibition is -0.77% (inactive).

For the compound `CCOc1cccc(C2C(C(=O)c3ccc(C)o3)=C(O)C(=O)N2c2nnc(C)s2)c1` (stereo not drawn), the inhibition was 3.08% (inactive).

Regarding `CC1(c2ccccc2)NC(=O)N(NC(=O)COC(=O)c2cc(Br)ccc2O)C1=O` (stereo not drawn), the inhibition was -5.16% (inactive).

Consider `O=C(NCCN1CCCCC1)c1ccc(Cl)nc1Cl`, for which the inhibition was -3.64% (inactive).

For the compound `Cc1ccc(S(=O)(=O)Nc2ccc(O)c3cccnc23)cc1`, the inhibition is -4.48% (inactive).

Turning to `Cc1ccc(S(=O)(=O)Nc2cccc3cccnc23)cc1`, the inhibition was -11% (inactive).

For `Cc1ccc(S(=O)(=O)Nc2cc(Cl)c(O)cc2C)cc1`, the inhibition was 6.58% (inactive).

As for `Cc1ccc(S(=O)(=O)Nc2cccc3ncccc23)cc1`, the inhibition was -4.33% (inactive).

As to `Cc1nn(-c2ccccc2)c(C)c1/C=C/C(=O)OCC(=O)Nc1ncc(Cl)cc1Cl`, the inhibition was -0.68% (inactive).

On to `CCc1ccc2[nH]c(C)c(CN3CCCCCC3)c(=O)c2c1`, for which the inhibition was 6.48% (inactive).

In the case of `Cc1ccc(NC(=O)CSc2nnc(-c3ccco3)o2)cc1`, the inhibition was 5.76% (inactive).

As for `Cc1cc(NC(=O)CSc2nnc(-c3ccccc3)o2)no1`, the inhibition was 14% (inactive).

Take `Nc1ccc(-c2ccccc2)cc1`: the inhibition is -0.13% (inactive).

In the case of `O=C(O)c1ccc(N(c2ccccc2)c2ccccc2)cc1`, the inhibition is -2.79% (inactive).

Take `Cc1ccc(C(=O)Nc2ccc(N3CCN(C(=O)c4ccco4)CC3)cc2)cc1`: the inhibition was -1.89% (inactive).

With `S=C1NC2(CCCCC2)N=C1c1ccccc1`, the inhibition is -4.42% (inactive).

For the compound `S=C1NC2(CCCCCC2)N=C1c1ccccc1`, the inhibition was 6.12% (inactive).

For the compound `CC(=O)Nc1nonc1-c1nc2ccccc2n1CC1CC1`, the inhibition is 6.72% (inactive).

Take `O=C(CSc1nnc(SCc2ccc(Cl)cc2)s1)N/N=C/c1ccc(C(=O)O)cc1`: the inhibition is -0.08% (inactive).

Turning to `CC1CCN(S(=O)(=O)c2ccc3c(c2)N(CC(=O)N(C)Cc2ccco2)C(=O)CO3)CC1`, the inhibition was 3.45% (inactive).

For `CCCOc1cccc(-c2nn(-c3ccccc3)cc2/C=C(\C#N)C(=O)NCCCn2ccnc2)c1`, the inhibition is 1.02% (inactive).

As to `O=C(NCCCn1ccnc1)c1cn(-c2ccccc2)nc1-c1ccc(F)cc1`, the inhibition is 6.07% (inactive).

With `CCOc1cccc(-c2nn(-c3ccccc3)cc2/C=C(/C#N)C(=O)NCCCn2ccnc2)c1`, the inhibition was 6.31% (inactive).

In the case of `N#C/C(=C/c1cn(-c2ccccc2)nc1-c1cccc(OCc2ccccc2)c1)C(=O)NCCCn1ccnc1`, the inhibition is -3.98% (inactive).

For `CC(C)C(=O)Nc1cccc(C(=O)Nc2cc([N+](=O)[O-])ccc2F)c1`, the inhibition is -8.76% (inactive).

Consider `COc1ccc(C(=O)O/N=C(\N)c2ccc(Cl)cc2)cc1`, for which the inhibition was 2.64% (inactive).

For the compound `CN1CCCN(C(=O)CNC(=O)c2ccccc2F)CC1`, the inhibition was -1.28% (inactive).

For `Cc1c(C(C)(C)C)sc(=NC(=O)c2ccccc2O)n1C`, the inhibition is -24.8% (inactive).

Take `Nc1[nH]c(N=NC(=O)c2ccc(F)cc2)c2ccccc12`: the inhibition is 12.2% (inactive).

Turning to `CC(=O)N=Nc1[nH]c(N)c2ccccc12`, the inhibition was -6.73% (inactive).

On to `Nc1[nH]c(N=NC(=O)c2ccccc2)c2ccccc12`, for which the inhibition is 19% (inactive).

Turning to `Nc1[nH]c(N=NC(=O)c2ccc(Cl)cc2)c2ccccc12`, the inhibition is 10.9% (inactive).

In the case of `Cc1ccc(N2CC(C(=O)Nc3nc4ccc(S(C)(=O)=O)cc4s3)CC2=O)cc1` (stereo not drawn), the inhibition was -4% (inactive).

On to `COc1cc(C(=O)NCc2ccccc2)ccc1OC(F)F`, for which the inhibition was 2.29% (inactive).

As to `Cc1ccc(NC2=CC(=O)C(=O)c3ccccc32)c(C)c1`, the inhibition is -11% (inactive).

`Cc1cccc(NC2=C/C(=N/S(=O)(=O)c3cccs3)c3ccccc3C2=O)c1`: the inhibition is 22.8% (inactive).

Regarding `Cc1ccc(NC2=C/C(=N/S(=O)(=O)c3cccs3)c3ccccc3C2=O)cc1`, the inhibition was 2.95% (inactive).

For `O=C1C=C(Nc2ccc(O)cc2)C(=O)c2ccccc21`, the inhibition is 24.1% (inactive).

For `Cc1ccc(S(=O)(=O)/N=C2\C=C(NS(=O)(=O)c3ccccc3)C(=O)c3ccccc32)c(C)c1`, the inhibition was 10.6% (inactive).

For the compound `O=C1C=C(Nc2ccccc2)c2ccccc2C1=O`, the inhibition is -0.21% (inactive).

For `Cc1ccc(NC2=C/C(=N/S(=O)(=O)c3cccs3)c3ccccc3C2=O)cc1C`, the inhibition was -0.69% (inactive).

In the case of `O=S(=O)(/N=C(/Nc1ccccc1)c1ccccc1)c1cccs1`, the inhibition is -0.58% (inactive).

Turning to `O=C(C1CC(=O)N(c2ccc(F)cc2)C1)N1CCC(c2nc3ccccc3[nH]2)CC1` (stereo not drawn), the inhibition was -1.46% (inactive).

Consider `COc1ccc(-c2cc(C(=O)Nc3ccc(F)cc3F)no2)cc1`, for which the inhibition was -13.1% (inactive).
